Among the data in PubChem BioAssay are composite z-score and z-score values, retold here.

Active and inactive are the calls of the source.

Assay [1] relates to Plasmodium falciparum Sir2 (PF13_0152, Sir2A). The assay can be described thus: Plasmodium falciparum Sir2A binding compounds – biochemical, small-molecule microarray, 635 nm fluorescence, primary screen (AID 1098).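 Further: score merges spot fluorescence intensity with its signal-to-noise ratio.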 Conditions: fluorescence 635 nm, higher = more signal.
A short description of assay [2]: probe aDKK1 binding to arrayed compounds – biochemical, biotinylated probe, 635/667 nm fluorescence, primary screen (AID 1099).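 Further: score merges 667nm spot fluorescence with signal to noise across triplicate slides.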 Conditions: small-molecule microarray, higher = more signal.
Assay [3] is described as follows: probe aCHRDL2 binding to arrayed compounds – biochemical, biotinylated probe, 635/667 nm fluorescence, primary screen (AID 1100). To be noted: small-molecule microarray, higher = more signal.
Assay [4] in a line: change in splice reporter luminescence, either direction, cell-based, HEK293, spliceosome inhibition project, primary screen (AID 1101).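 Further: HEK293 cells carrying a splicing-competent luciferase reporter gene; test concentration not given here.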 Conditions: HEK293 splicing luciferase reporter, 24 h, higher = more signal, called active from +8 up or from −8 down. Background: Reporter assays use an easily measured gene product as a stand-in for the process of interest.
The target in assay [5] is Fibroblast growth factor 10 (Homo sapiens) (UniProt O15520). The assay can be described thus: compounds binding fibroblast growth factor 10 – biochemical, small-molecule microarray, 635 nm fluorescence, primary screen (AID 1102). Conditions: FGF10 binding, fluorescence 635 nm, higher = more signal.
Fibroblast growth factor 10 (Homo sapiens), sequence (O15520 whole entry, looked up): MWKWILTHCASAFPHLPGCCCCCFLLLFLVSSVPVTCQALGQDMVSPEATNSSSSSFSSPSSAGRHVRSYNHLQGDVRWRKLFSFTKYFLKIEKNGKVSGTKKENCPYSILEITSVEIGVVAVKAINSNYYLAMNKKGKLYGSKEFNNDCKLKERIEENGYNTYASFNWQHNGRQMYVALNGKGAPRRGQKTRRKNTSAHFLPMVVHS
Assay [6] has as its system glycogen synthase kinase-3 (GSK3A per assay name; protocol says GSK3B). Description: compounds binding glycogen synthase kinase-3 – biochemical, small-molecule microarray, 635 nm fluorescence, GSK3A, primary screen (AID 1103). Further: the record names both GSK3A and GSK3B. Conditions: fluorescence 635 nm, higher = more signal.
Assay [7] addresses Epidermal growth factor receptor (Homo sapiens) (UniProt P00533). Description: compounds binding epidermal growth factor receptor – biochemical, small-molecule microarray, 635 nm fluorescence, primary screen (AID 1104).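 Further: score merges 667 nm emission intensity with spot signal to noise over triplicate slides.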 Conditions: EGFR binding, higher = more signal.
Assay [8] deals with Follistatin-related protein 3 (Homo sapiens) (UniProt O95633). Description: compounds binding follistatin-related protein 3 – biochemical, small-molecule microarray, 635 nm fluorescence, primary screen (AID 1105).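 Further: score merges emission near 667 nm and signal to noise per printed spot across three slides.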 To be noted: FSTL3 binding, higher = more signal.
Follistatin-related protein 3 (Homo sapiens), sequence (O95633 whole entry, looked up): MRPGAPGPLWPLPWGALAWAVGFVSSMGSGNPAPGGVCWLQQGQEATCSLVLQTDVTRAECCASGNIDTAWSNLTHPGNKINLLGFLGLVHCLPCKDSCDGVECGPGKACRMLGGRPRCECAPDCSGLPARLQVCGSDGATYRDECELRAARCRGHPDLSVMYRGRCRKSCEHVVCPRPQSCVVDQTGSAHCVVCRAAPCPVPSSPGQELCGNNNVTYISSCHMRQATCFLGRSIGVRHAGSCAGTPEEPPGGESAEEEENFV
For assay [9], the target named is Dickkopf-related protein 1 (Homo sapiens) (UniProt O94907). The assay can be described thus: small molecules binding DKK1 protein – biochemical, small-molecule microarray, 635 nm fluorescence scan, primary screen (AID 1106).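 Further: score merges emission near 667 nm with signal to noise over three replicate slides.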 To be noted: higher = more signal.
Dickkopf-related protein 1 (Homo sapiens), sequence (O94907 whole entry, looked up): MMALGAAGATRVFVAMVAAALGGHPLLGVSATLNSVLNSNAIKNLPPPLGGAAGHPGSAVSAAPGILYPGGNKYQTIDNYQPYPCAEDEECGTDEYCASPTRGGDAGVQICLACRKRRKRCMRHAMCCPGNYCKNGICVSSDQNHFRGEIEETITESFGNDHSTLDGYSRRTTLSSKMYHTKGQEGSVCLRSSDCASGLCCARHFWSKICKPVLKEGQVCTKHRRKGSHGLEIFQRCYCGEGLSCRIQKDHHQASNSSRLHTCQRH
Assay [10] relates to Inhibin beta A chain (activin A). The assay can be described thus: small molecules binding activin A – biochemical, small-molecule microarray, 635 nm fluorescence scan, primary screen (AID 1107).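 Further: mouse activin A protein probed at 4.33 µg/mL on printed slides; score merges bound-protein fluorescence near 667 nm with spot signal-to-noise.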 Conditions: INHBA, higher = more signal.
Assay [11] relates to Human papillomavirus type 1a protein E7 (residues 44-93). Description: small molecules binding HPV E7 44-93 – biochemical, small-molecule microarray, residues 44-93, 635 nm fluorescence, primary screen (AID 1108).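 Further: E7 fragment applied at 1 µg/mL in TBST for 1 h at 4 C; score combines spot fluorescence with its signal to noise ratio.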 Conditions: fluorescence 635 nm, higher = more signal.
Assay [12] is described as follows: hepatitis C replication reporter changes, two-sided – Huh7 cells, luciferase reporter, HCV replication inhibitor project, primary screen (AID 1109).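 Further: huh7 hepatoma cells harbouring a luciferase neomycin HCV replicon reporter; luciferase luminescence as measure of HCV replicon replication; test concentration not given here.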 To be noted: Huh7 HCV replicon luciferase reporter, 48 h; higher = more signal.
In assay [13] the target is Left-right determination factor 2 (Homo sapiens) (UniProt O00292). The assay can be described thus: small molecules binding LEFTY2 protein – biochemical, small-molecule microarray, 635 nm fluorescence scan, primary screen (AID 1110). Conditions: higher = more signal.
Left-right determination factor 2 (Homo sapiens), sequence (O00292 whole entry, looked up): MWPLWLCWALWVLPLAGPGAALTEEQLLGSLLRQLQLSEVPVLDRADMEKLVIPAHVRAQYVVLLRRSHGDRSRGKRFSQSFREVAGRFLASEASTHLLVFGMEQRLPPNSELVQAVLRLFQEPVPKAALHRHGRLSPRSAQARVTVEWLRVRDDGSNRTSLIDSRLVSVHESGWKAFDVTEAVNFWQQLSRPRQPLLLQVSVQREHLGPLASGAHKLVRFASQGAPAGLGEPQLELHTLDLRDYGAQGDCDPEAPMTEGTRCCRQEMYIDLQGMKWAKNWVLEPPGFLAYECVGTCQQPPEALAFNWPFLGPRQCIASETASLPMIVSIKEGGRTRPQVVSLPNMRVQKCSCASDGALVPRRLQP
Assay [14] has as its target Calmodulin-1 (Homo sapiens) (UniProt P0DP23). The assay can be described thus: small molecules binding calmodulin-1 with EGTA – biochemical, small-molecule microarray, Cy5-labelled CALM1, profiling panel (AID 1111).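 Further: labelled calmodulin applied in Tris saline Tween buffer holding calcium plus EGTA and DTT.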 To be noted: Cy5-CALM1 binding fluorescence, higher = more signal.
The target is the same in assay [15]. The assay can be described thus: small molecules binding Ca-loaded calmodulin-1 – biochemical, small-molecule microarray, Cy5-labelled CALM1, plus calcium, artefact control for SMM control-protein annotation, profiling panel (AID 1112).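 Further: score merges spot fluorescence with signal to noise from triplicate slides.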 Conditions: Cy5-CALM1 binding fluorescence, higher = more signal.
Assay [16] in a line: probe aWnt5a binding to arrayed compounds – biochemical, biotinylated probe, 635/667 nm fluorescence, primary screen (AID 1113).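 Further: score merges 667 nm fluorescence intensity with signal-to-noise per printed feature.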 To be noted: small-molecule microarray, higher = more signal.
A short description of assay [17]: probe aShh binding to arrayed compounds – biochemical, biotinylated probe, 635/667 nm fluorescence, primary screen (AID 1114).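 Further: probe is biotin-labelled aShh protein from a stem cell growth factor screen; measures binding of labelled protein to compounds printed on the slide; score merges feature fluorescence at 667 nm with signal-to-noise.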 Conditions: small-molecule microarray, higher = more signal.
The nature of assay [18]: probe aNog binding to arrayed compounds – biochemical, biotinylated probe, 635/667 nm fluorescence, primary screen (AID 1115).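 Further: probe is biotinylated aNog protein used at 0.15 µg/mL for 1 h at 4 C; z-score combines 667 nm fluorescence of each spot with its signal to noise.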 To be noted: small-molecule microarray, higher = more signal.
Assay [19] deals with Torsin-1A-interacting protein 1 (Homo sapiens) (UniProt Q5JTV8). The assay can be described thus: compound microarray binding of lysate hLAP1 – cell lysate, small-molecule microarray, COS7 lysate, 635/667 nm fluorescence, primary screen (AID 1116). Conditions: 635 nm fluorescence, higher = more signal.
Torsin-1A-interacting protein 1 (Homo sapiens), sequence (Q5JTV8 whole entry, looked up): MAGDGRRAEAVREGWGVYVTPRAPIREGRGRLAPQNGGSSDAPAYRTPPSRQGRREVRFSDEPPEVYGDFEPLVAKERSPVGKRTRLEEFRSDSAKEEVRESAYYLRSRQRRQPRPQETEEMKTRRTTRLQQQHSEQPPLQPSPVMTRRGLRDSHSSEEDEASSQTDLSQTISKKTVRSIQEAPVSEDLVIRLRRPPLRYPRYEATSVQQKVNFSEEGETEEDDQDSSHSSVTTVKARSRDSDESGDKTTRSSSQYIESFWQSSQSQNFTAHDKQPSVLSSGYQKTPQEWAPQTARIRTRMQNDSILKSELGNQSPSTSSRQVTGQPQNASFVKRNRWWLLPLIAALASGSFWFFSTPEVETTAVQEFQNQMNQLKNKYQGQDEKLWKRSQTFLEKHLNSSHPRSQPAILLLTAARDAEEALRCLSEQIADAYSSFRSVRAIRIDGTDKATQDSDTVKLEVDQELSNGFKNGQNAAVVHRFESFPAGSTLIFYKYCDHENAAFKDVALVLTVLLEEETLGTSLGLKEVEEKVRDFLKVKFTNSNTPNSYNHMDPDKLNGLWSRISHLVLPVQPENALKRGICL
In assay [20] the target is Alpha-bungarotoxin (Bungarus multicinctus) (UniProt P60615). The assay can be described thus: compounds binding labelled alpha-BTX control protein – biochemical, small-molecule microarray, Alexa647 label, 635/667 nm fluorescence, artefact control for SMM control protein annotation, profiling panel (AID 1117). Conditions: alpha-BTX-A647 binding fluorescence, higher = more signal.
Alpha-bungarotoxin (Bungarus multicinctus), sequence (P60615 whole entry, looked up): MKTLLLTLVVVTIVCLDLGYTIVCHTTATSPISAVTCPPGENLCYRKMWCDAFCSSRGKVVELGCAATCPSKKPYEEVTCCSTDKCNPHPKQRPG

Epidermal growth factor receptor (Homo sapiens), sequence (P00533 whole entry, looked up): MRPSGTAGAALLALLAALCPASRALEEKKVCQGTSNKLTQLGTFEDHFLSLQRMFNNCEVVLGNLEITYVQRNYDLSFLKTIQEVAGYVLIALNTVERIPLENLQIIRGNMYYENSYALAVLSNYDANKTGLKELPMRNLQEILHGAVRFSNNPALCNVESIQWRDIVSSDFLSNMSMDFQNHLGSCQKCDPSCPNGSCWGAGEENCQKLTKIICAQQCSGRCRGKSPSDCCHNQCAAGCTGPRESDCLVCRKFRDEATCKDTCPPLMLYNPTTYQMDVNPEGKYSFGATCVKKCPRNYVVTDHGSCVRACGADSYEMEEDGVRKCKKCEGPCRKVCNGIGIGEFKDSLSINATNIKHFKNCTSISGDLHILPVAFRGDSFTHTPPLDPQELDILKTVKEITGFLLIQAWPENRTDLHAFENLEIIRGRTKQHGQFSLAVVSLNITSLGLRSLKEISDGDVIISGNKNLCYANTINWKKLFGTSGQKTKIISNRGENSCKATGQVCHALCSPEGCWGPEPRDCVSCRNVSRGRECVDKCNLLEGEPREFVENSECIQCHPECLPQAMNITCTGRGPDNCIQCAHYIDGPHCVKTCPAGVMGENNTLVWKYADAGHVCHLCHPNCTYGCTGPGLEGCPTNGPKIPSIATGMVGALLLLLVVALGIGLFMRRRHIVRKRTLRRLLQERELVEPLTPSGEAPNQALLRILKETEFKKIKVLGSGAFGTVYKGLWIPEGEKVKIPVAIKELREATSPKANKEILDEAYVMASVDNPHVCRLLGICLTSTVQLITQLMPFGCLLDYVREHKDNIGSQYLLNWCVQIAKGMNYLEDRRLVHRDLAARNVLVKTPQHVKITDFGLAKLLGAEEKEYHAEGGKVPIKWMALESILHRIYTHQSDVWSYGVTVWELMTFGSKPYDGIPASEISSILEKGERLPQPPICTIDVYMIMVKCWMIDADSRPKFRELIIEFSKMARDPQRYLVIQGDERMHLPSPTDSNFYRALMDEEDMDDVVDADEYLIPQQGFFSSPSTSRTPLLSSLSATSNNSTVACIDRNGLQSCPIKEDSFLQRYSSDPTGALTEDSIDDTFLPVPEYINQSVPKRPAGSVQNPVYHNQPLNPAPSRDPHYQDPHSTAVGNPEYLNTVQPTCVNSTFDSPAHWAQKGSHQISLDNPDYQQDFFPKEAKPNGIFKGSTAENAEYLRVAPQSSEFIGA

`CCOC(=O)C[C@H]1[C@H](OC(=O)c2cc3ccccc3oc2=O)[C@@H](NC(=O)c2ccccc2)c2cc(OCCCO)ccc2N1C(=O)Cc1ccc(OC)cc1`: the composite z-score is 0.575 in assay [1]; 0.33 in [2]; -0.194 in [3]; 0.905 in [5]; 0.714 in assay [6]; 0.433 in assay [7]. The composite z-score in assay [8] was 0.909; in assay [9] it was 0.511; in [10], 0.506; in [11], 0.378; in assay [13] it was 0.357; in [14], 0.163. For the same compound, the composite z-score in assay [15] is -0.422; in [16], -0.182; in [17], -0.138; in assay [18], 0.23; in assay [19], 0.44; in assay [20] it was 0.693. Further, the z-score is -1.78 (inactive) in assay [4] and -0.824 in assay [12].
In the case of `COc1ccc(/C=C/C(=O)c2cccc(OCC(=O)OC(C)(C)C)c2)cc1`, the composite z-score is 0.726 in assay [1]; 0.145 in assay [2]; 0.436 in assay [3]; -0.189 in [5]; 0.483 in [6]; -0.693 in assay [7]. Further, the composite z-score in assay [8] is -0.525; in [9] it was -0.442; in [10], 0.379; in assay [11] it was 0.268; in assay [13], -0.606; in assay [14], -0.0784. Further, the composite z-score in [15] was -0.159; in assay [16] it was -0.173; in assay [17], -0.2; in assay [18], -0.5; in assay [19], 0.154; in assay [20], 0.45. The z-score in [4] is -0.611 (inactive); in assay [12], 1.33.
On to `C=CCN1C(=O)[C@@]2(O[C@@H](CCn3cc(CCO)nn3)[C@H]([Si](C)(C)c3ccc(OC)cc3)[C@H]2C)c2cc(NC(=O)c3ccc(OC)cc3)ccc21`, for which the composite z-score in assay [1] amounted to 1.18; in assay [2], 0.0251; in assay [3] it was 0.113; in [5], 0.402; in assay [6] it was 0.546; in assay [7] it was 0.283. Besides, the composite z-score in assay [8] was found to be 0.571; in assay [9], 0.493; in assay [10], 1.32; in [11], 0.988; in assay [13], 0.415; in assay [14] it was 0.317. Further, the composite z-score in assay [15] is 0.33; in assay [16] it was 0.0205; in assay [17], -0.0035; in assay [18], -0.056; in assay [19], 0.403; in assay [20], 1.54. The z-score was -0.654 (inactive) in [4] and -3.92 in assay [12].
Take `C=C(COC)C(=O)CC[C@H](OC(=O)c1cccnc1)c1cccc(OCCO)c1`: the composite z-score in assay [1] came to 0.935; in assay [2], 0.706; in [3], 0.169; in [5], 1.09; in assay [6] it was 0.538; in assay [7], 0.041. Besides, the composite z-score was 0.431 in [8]; 0.994 in assay [9]; 1.23 in [10]; -0.298 in [11]; 0.203 in [13]; -0.638 in [14]. Further, the composite z-score is -0.282 in assay [15]; 0.506 in assay [16]; 0.841 in [17]; 0.958 in assay [18]; 1.49 in assay [19]; -0.923 in [20]. In addition, the z-score is -0.686 (inactive) in assay [4] and -0.87 in assay [12].
For the compound `[N-]=[N+]=NCc1ccccc1C[C@@]1(C(=O)NCc2ccccc2)N=C(c2ccc(OCCCO)cc2)O[C@@H]1c1ccccc1`, the composite z-score in assay [1] was 0.92; in assay [2], 0.928; in assay [3], 1.12; in assay [5] it was 0.185; in assay [6], 0.6; in assay [7] it was -0.471. For the same compound, the composite z-score in assay [8] is -0.159; in assay [9] it was -0.373; in assay [10], 0.661; in assay [11] it was 0.212; in assay [13], -0.592; in assay [14] it was 1.43. For the same compound, the composite z-score in assay [15] worked out at 1.21; in assay [16] it was 0.0761; in [17], 0.0644; in [18], 0.868; in [19], 0.595; in [20], 0.732. Besides, the results for the z-score in assay [4] and in assay [12] were -1.4 (inactive) and -3.05, respectively.
